The text below walks through data of PubChem BioAssay AID1024 (Sanford-Burnham Center for Chemical Genomics, 2008).

In all, about 96,000 compounds went through this assay and about 1,400 (1.5%) were called active. Shown is part of a subset that was picked to be rich in actives. A number with no mark means an inactive call.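 How the source made its calls: active means activation factor of 2 or more for CYP2C9 at a 5 µM dose; inactive means the rest.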

The target of this assay is Cytochrome P450 2C9 (Homo sapiens) (UniProt P11712). As to the kind of experiment: human CYP2C9 activators, primary screen, biochemical, luminescence (AID 1024).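 Further: 0 = sulfaphenazole-blocked wells and 1 = vehicle-only wells.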 To be noted: recombinant CYP2C9, luciferin-H conversion, at 5 µM, hits give high values, factor 1 = untreated enzyme, 0 = blocked.
Sequence of Cytochrome P450 2C9 (Homo sapiens) (P11712 whole entry, looked up): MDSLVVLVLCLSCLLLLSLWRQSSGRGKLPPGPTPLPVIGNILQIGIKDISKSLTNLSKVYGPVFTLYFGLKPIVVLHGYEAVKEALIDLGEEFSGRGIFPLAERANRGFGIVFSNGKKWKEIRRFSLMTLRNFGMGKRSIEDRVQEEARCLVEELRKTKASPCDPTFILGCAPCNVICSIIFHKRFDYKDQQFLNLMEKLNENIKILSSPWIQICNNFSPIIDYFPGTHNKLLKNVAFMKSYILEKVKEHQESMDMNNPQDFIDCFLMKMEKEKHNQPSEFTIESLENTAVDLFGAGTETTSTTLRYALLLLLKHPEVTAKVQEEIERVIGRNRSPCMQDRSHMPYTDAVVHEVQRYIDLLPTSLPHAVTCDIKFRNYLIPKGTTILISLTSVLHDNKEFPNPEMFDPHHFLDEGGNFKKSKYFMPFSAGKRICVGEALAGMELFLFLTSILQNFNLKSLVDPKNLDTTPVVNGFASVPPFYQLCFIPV
As for `COc1ccc(-c2csc3nc(-c4ccccc4F)oc(=O)c23)cc1OC`, the activation factor was 1.

Consider `CC(CC(=O)Nc1cc(C(F)(F)F)ccc1Cl)c1ccccc1` (stereo not drawn), for which the activation factor is 2.4 (active).

Consider `CCOC(=O)c1sc2nc(SC)nc(-c3ccccc3)c2c1N`, for which the activation factor is 0.9. For `COc1ccc([N+](=O)[O-])cc1NC(=O)CCc1ccccc1` the value was 1.7. The same measure for `Cc1ccc(S(=O)(=O)NCCN2CCOCC2)cc1C`: 0.8; for `O=S(=O)(c1cccs1)N1CCN(Cc2ccccc2)CC1`: 0.3; for `CCN(Cc1ccccc1)C(=O)CSc1nc(C)cc2c1C(=O)OC2`: 2.3 (active). The same measure for `O=c1c2ccccc2nc2n1C(CSCc1cccc(C(F)(F)F)c1)CS2` (stereo not drawn): 0.6; for `Cc1c(Nc2nc3ccccc3nc2NS(=O)(=O)c2cccs2)c(=O)n(-c2ccccc2)n1C`: 0.5; for `COCc1cc(C)nc2sc3c(=O)n(-c4cccc5ccccc45)nnc3c12`: 0.7. As for `COc1ccccc1NC(=O)COc1ccc(C(=O)OCC(=O)N(C(C)C)C(C)C)cc1OC`, the activation factor is 0.6.

For `Cc1c(CCO)c(=O)[nH]n1C(=O)c1c(F)cccc1F`, the activation factor was 1. For `COc1ccccc1N1CCN(C(=O)CSc2nnc(-c3ccoc3C)o2)CC1` the value was 0.7. Regarding `O=C(CN1CCN(S(=O)(=O)c2ccc(Cl)s2)CC1)NCc1ccc(Cl)cc1`, the activation factor was 0.4. For `COc1ccc(OC)c(/C=N/NC(=O)CSc2nnc(C)n2-c2ccccc2)c1` the value was 0.8; for `O=C(CSc1nc(C2CC2)nc2ccccc12)Nc1ccc2c(c1)OCCO2`, 0.6; for `COC(=O)c1sccc1NC(=O)c1csc2c1CCCC2`, 0.9. Take `CCc1cccc2c(C=C(C#N)C#N)cn(CC(=O)N3CCCCC3)c12`: the activation factor is 1. For `Cc1nn(-c2ccccc2)c(Cl)c1C(=O)Nc1ccccc1` the value was 1.5. On to `CCOc1ccccc1NC(=O)CCN1CCN(S(=O)(=O)c2ccc(OC)cc2)CC1`, for which the activation factor was 0.6. For `Cc1cccc(NC(=O)C2CCN(S(=O)(=O)c3cccc4cccnc34)CC2)c1` the value was 2.8 (active).

On to `O=C(NCc1ccco1)C1CCCN(S(=O)(=O)c2ccccc2)C1` (stereo not drawn), for which the activation factor is 0.7. The same measure for `Cc1ccc(S(=O)(=O)N(C)CC(=O)N2CCc3ccccc32)cc1`: 2.3 (active).

Take `Cc1cc(C)c2c3c(sc2n1)C(c1ccccc1)C(C#N)=C(N)O3` (stereo not drawn): the activation factor was 0.9. As for `O=C(Nc1ccc2sc3ccccc3c(=O)c2c1)c1ccccc1Cl`, the activation factor was 1.1. For the molecule `O=C1Nc2c(Br)cc(Br)cc2C1(O)N1CCOCC1` (stereo not drawn), the activation factor is 3 (active). For `CCn1cc(C(=O)N/N=C(/C)c2ccc(F)cc2)c(=O)c2cc(F)c(N3CCCC3)cc21` the value was 0.9. Take `COc1ccc(CNC(=O)C2CCC(CNc3c(N4CCOCC4)c(=O)c3=O)CC2)cc1` (stereo not drawn): the activation factor is 1.1.
